TROY NFkB inh: inhibitors of TROY-driven NF-kB signaling, primary screen, Q293 LMP1-TROYcd cells, NF-kB luciferase, uHTS; Q293 LMP1-TROYcd NF-kB luciferase reporter, 4 h; inhibition, % at 10 µM; actives 0.98% (n = 360,000);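 active = compounds whose plate-normalised and pattern-corrected inhibition of the luciferase reporter signal at the single screening dose is 50% or more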
aSyn UTR inh: MLPCN primary screen, SNCA 5' untranslated region; alpha-synuclein 5'UTR reporter, inhibitor activity; inhibition, % (tested at 7.5 µM); actives 0.82% (n = 300,000); in the data active = inhibition above about 60%;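 note: H4 neuroglioblastoma cells stably carrying SNCA 5'UTR luciferase fusion; 0% = DMSO wells and 100% = positive control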
TRAIL sens C8: viability loss with TRAIL in NB7+C8 cells, primary screen, TRAIL sensitizer project, cell-based, ATPlite luminescence; actives 1% (n = 360,000); AID 624354, 2012; inhibition (viability loss, TRAIL sensitization), % at 10 µM;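 active = compounds causing at least 50% loss of cell viability in the single-dose screen, relative to plate controls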
TWEAK-Fn14 inh: inhibitors of TWEAK-Fn14 signaling, primary screen, luciferase reporter cells, uHTS; TWEAK-stimulated Fn14 reporter cells, luciferase luminescence, 8 h; inhibition, % at 10 µM; actives 2% (n = 360,000); in the data active = inhibition above about 50%
HIF-2a inh: HIF-2a reporter inhibitors, primary screen, luminescence, 786-0 RCC cells; 786-0 RCC cells HIF-2a reporter, luciferase luminescence, overnight; actives 0.72% (n = 360,000); AID 624352, 2012; inhibition, % at 18.8 µM;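 active = inhibition of the luminescence signal of 40% or more relative to plate controls, in a single-dose primary screen at 18.75 µM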
HSP90 inh: HSP90 inhibitors, primary screen, cell lysate, luminescence; Heat shock protein HSP 90 (rabbit reticulocyte lysate; luciferase refolding); actives 0.91% (n = 290,000); Rabbit reticulocyte lysate, luciferase refolding luminescence, 3 h; inhibition, % at 5.6 µM;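 active = inhibition above the screen-wide mean plus 3 SD, computed separately per campaign, cut at about 16% in these data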;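 note: 0% = DMSO wells and 100% = 60 µM geldanamycin wells; inhibitors lower the luminescence because luciferase stays unfolded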
An asterisk follows results filed as active; nt = no result given. An excerpt weighted towards active compounds, which were near 3.9% of everything screened.

SMILES | TROY NFkB inh | aSyn UTR inh | TRAIL sens C8 | TWEAK-Fn14 inh | HIF-2a inh | HSP90 inh
COc1ccc(S(=O)(=O)N2CCOCC2)cc1NC(=O)COC(=O)C1COc2ccccc2O1 (stereo not drawn) | 69* | -25 | 4 | 43 | -161 | 2
COCCN1C(=O)COc2ccccc2C1C(=O)NC1CCCC1 (stereo not drawn) | -10 | nt | 10 | 21 | 1 | nt
Cc1ccc(S(=O)(=O)N(CC(=O)N=Nc2c(O)[nH]c3ccccc23)c2cccc(C)c2)cc1 | 33 | -25 | -6 | 52* | -15 | -1
O=C(Nc1ccccc1)c1cc(C2CCCN(C(=O)c3ccccc3)C2)on1 (stereo not drawn) | -58 | nt | 4 | -7 | -256 | nt
C#Cc1ccc([C@H]2C=C(C(=O)Nc3ccccc3)O[C@@H](OCc3ccc(CO)cc3)C2)cc1 | -27 | 1 | 89* | -10 | -20 | nt
COC(=O)c1ccc(N=NN2CCCCCC2)cc1 | -73 | -134 | 14 | -11 | -164 | 1
CCOC(=O)C1=C(COC(=O)COc2ccc(C#N)cc2)NC(=O)NC1C (stereo not drawn) | -1 | -1 | -9 | 90* | 3 | 3
N#CC(C#N)c1ccnc2ccccc12 | 43 | nt | 4 | 59* | 0 | nt
COc1ccc(OC)c(NC(=O)COC(=O)c2c3c(nc4ccccc24)CCCC3)c1 | 29 | 12 | 17 | 55* | -9 | 3
Clc1ccc(-n2ncc3c(NCC4CCCO4)ncnc32)cc1 (stereo not drawn) | 37 | -89 | 36 | 60* | -190 | -1
Oc1cccc(C(Nc2nccs2)c2ccc3cccnc3c2O)c1 (stereo not drawn) | 12 | 132* | 15 | 12 | 16 | 10
Cc1cc(CN2CCCC(CNC(=O)c3ccc(F)cc3)C2)cc(C)c1O (stereo not drawn) | 7 | -18 | 1 | -1 | 4 | 1
CCC1CCC(C(=O)NC(C(=O)Nc2ccc3c(c2)OCCO3)C(C)C)CC1 (stereo not drawn) | 26 | -84 | 7 | 47 | -56 | 6
COc1ccc(OC)c(CN2CCN(C(=O)c3ccc(C)c(S(=O)(=O)Nc4ccccc4OC)c3)CC2)c1 | 3 | nt | -19 | -13 | 2 | nt
CCc1nnc(NC(=O)c2ccc(S(=O)(=O)N(CCOC)CCOC)cc2)o1 | 4 | -4 | -5 | -12 | 13 | -2
N/C(=N\OC(=O)c1ccc2c(c1)OCO2)c1cccnc1 | -17 | -139 | 82* | 29 | -221 | 2
O=C(Nc1ccc(F)cc1F)c1cc2nc3c(c(C(F)(F)F)n2n1)CCCC3 | 68* | -79 | 5 | 73* | -116 | -1
O=C(Nc1cccc(-c2ccc(N3CCOCC3)nn2)c1)c1ccccc1Cl | -61 | -110 | 61* | -26 | -259 | nt
CC1=C(C(=O)N2CCOCC2)CC(CC(=O)NCc2cccc3ccccc23)C(=O)N1Cc1ccc(C(C)(C)C)cc1 (stereo not drawn) | 7 | nt | 11 | 15 | -2 | nt
CCNC(=S)N(Cc1ccco1)Cc1cc2cc(OCC)ccc2[nH]c1=O | -6 | 7 | -9 | 13 | 12 | -2
COC(=O)c1ccccc1-c1ccc(/C=N/NC(N)=O)o1 | 5 | 14 | -11 | -12 | 10 | 0
O=C(CSc1c(Cl)cccc1Cl)NC1CCCc2ccccc21 (stereo not drawn) | 12 | 21 | -10 | -5 | 21 | 4
N#CCCn1ccc(NC(=O)c2ccc(Cl)cc2)n1 | nt | -32 | -7 | 67* | -55 | 0
CCOc1ccc(N/C(N)=N/c2nc(CSc3nnc(C)s3)cc(=O)[nH]2)cc1 | 31 | 84* | 26 | -13 | 18 | 1
COc1ccc([N+](=O)[O-])cc1NC(=S)NC(NC(=O)C(c1ccccc1)c1ccccc1)C(Cl)(Cl)Cl (stereo not drawn) | 24 | 5 | 28 | 63* | -10 | 2
SMILES | TROY NFkB inh | aSyn UTR inh | TRAIL sens C8 | TWEAK-Fn14 inh | HIF-2a inh | HSP90 inh
CN(C)CCNc1ncnc2c1cnn2-c1ccc(Cl)cc1 | 18 | -93 | 40 | 9 | -207 | 5
CNC(=S)NNC(=O)CSCc1c(Cl)cccc1Cl | -2 | -20 | -22 | -1 | 25 | -1
CCOC(=O)Cc1csc(N/N=C\c2ccccc2OC)n1 | -24 | -59 | 0 | -8 | -54 | 1
Cc1cccc(NC(=O)COc2ccc(-c3nn(C)c(=O)c4ccccc34)cc2)c1 | 27 | 17 | 18 | 8 | -4 | -2
O=C(CC1CCCC1)Nc1nc2ccccc2[nH]1 | -48 | -123 | 51* | 1 | -150 | -6
O=c1[nH]c(C2CCN(S(=O)(=O)c3ccccc3C(F)(F)F)CC2)nc2c1nnn2Cc1ccccc1 | 51* | 12 | 2 | -41 | 14 | 4
O=C(Nc1ccc(-c2nc3ccccc3o2)cc1)c1cccnc1 | 4 | -133 | 17 | 39 | -239 | -3
CCOC1CCCc2oc(-c3ccsc3)c(-c3cnc(OC)nc3)c21 (stereo not drawn) | 0 | nt | 4 | 22 | 15 | nt
CN(Cc1cnc2nc(N)nc(N)c2n1)c1ccc(C(=O)NC(CCC(=O)O)C(=O)O)c2ccccc12 (stereo not drawn) | 13 | nt | 83* | -3 | 32 | nt
O=C(CSc1nc2ccccc2[nH]1)NC1CCCc2ccccc21 (stereo not drawn) | -4 | 22 | -4 | 21 | 5 | 6
CCc1ccc([C@@H]2CC=C(C(=O)O)[C@H](c3ccc(C(C)(C)C)cc3)N2S(=O)(=O)c2ccc(C)cc2)cc1 | 84* | nt | -4 | 84* | 14 | nt
Cc1ccc(S(=O)(=O)N2C(c3ccc(Cl)c(Cl)c3)CC=C(C(=O)O)C2c2ccc(Cl)cc2)cc1 (stereo not drawn) | nt | nt | -11 | nt | -21 | nt
CCOC(=O)C1CCCN(c2c(N3CCC(N4CCCCC4)CC3)c(=O)c2=O)C1 (stereo not drawn) | -9 | -19 | -9 | -1 | 7 | 0
CCOC(=O)c1[nH]c(C)c(C(=O)c2cc(F)ccc2F)c1C | 3 | 74* | 8 | -14 | -71 | 2
Cc1csc(-c2nc3ccccc3n2C(C)c2nc3ccccc3[nH]2)c1 (stereo not drawn) | nt | nt | -10 | nt | 26 | nt
Cc1cc(NC(c2cccnc2)c2ccc3cccnc3c2O)no1 (stereo not drawn) | nt | 77* | 9 | 5 | -3 | 6
CC1(C(=O)NCc2cccnc2)Cc2c(-c3cccc(C(F)(F)F)c3)ccnc2O1 (stereo not drawn) | 20 | nt | 22 | 9 | 19 | nt
Cc1cc(C)cc(N2C(N)=NC(N)=NC2c2ccccc2F)c1 (stereo not drawn) | -11 | 8 | 70* | 18 | 12 | 1
Cc1ccc(C(=O)Oc2cc(N)n(S(=O)(=O)c3ccc(F)cc3)n2)cc1 | 44 | -13 | 3 | 79* | 8 | 5

Screening data deposited in PubChem by several laboratories.
